Screening results from PubChem.
Nrf2 activator: Nrf2 pathway activation. AREc32 ARE-luciferase reporter (MCF7-derived line), luminescence, 24 h. Potency, µM (titrated, usually from 46.1 µM), without a hit: at the top dose activation, hits mostly activators. actives 0.31% (n = 410,000). AID 624171; further: % of control where 0% means no effect; nearly all actives have a fitted effect of over 65% in size
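ARE-driven firefly luciferase activity in AREc32 cells measured after a 24 hr compound exposure at 37 deg C, using Steady-Glo reagent and a 30 min room-temperature hold.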
ATXN2 expr inh: reduces ATXN2 reporter expression in HEK-293 cells | HEK-293 ATXN2-luciferase reporter, luminescence, 24 h | actives 0.72% (n = 360,000) | AID 1745845 | Potency, µM (series often up to 57 µM), for the others: at the highest dose activity change, negative = inhibition, hits mostly inhibitors; further: on the % scale 0 is the no-effect control and ±100 the full control effect; nearly all actives have a fitted effect of over 55% in size
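qHTS (up to 57 uM final) was run with 24 h compound exposure of reporter cells at 37 °C. Each well was multiplexed: SteadyGlo luminescence measured ATXN2-luciferase expression after a fluorogenic Gly-Phe-AFC viability readout (25 uM final).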
S2 tox: reduces viability in counter-screen for ATXN expression inhibitors; S2 cells (HEK-293 line with an ATXN2-luciferase reporter) viability, CellTiter-Fluor protease fluorescence, 24 h; Potency, µM (titrated, usually from 56.7 µM), actives largely listed as cytotoxic; actives 0.49% (n = 400,000); AID 651635; further: nearly all actives have a fitted effect of over 40% in size
Nrf2 inh: Nrf2 pathway inhibition | A549 ARE-Fluc reporter, luciferase luminescence, 18-24 h | Potency, µM (doses to about 46 µM), without a hit: at the top dose activity change, negative = inhibition, most hits filed as inhibitors | actives 2.1% (n = 360,000); further: on the % scale 0 is the no-effect control and ±100 the full control effect; nearly all actives have a fitted effect of over 60% in size
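A549 ARE_Fluc cells, 5000/well, 5% FBS OPTI-MEM; compounds in dose-response, 18-24 h at 37 °C/5% CO2; CellTiter-Fluor viability read (Ex 405/Em 525), then BugLite luciferase luminescence = Nrf2 activity.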
A549 tox-1: kills or reduces viability of A549 cells in Nrf2 counter-screen; Potency, µM (titrated, usually from 46 µM), for the others: at the top dose activity change, negative = cytotoxicity, actives largely listed as inhibitors; A549 ARE-Fluc cells, CellTiter-Fluor viability, 18-24 h; actives 0.16% (n = 390,000); further: on the % scale 0 is the no-effect control and ±100 the full control effect
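A549 ARE_Fluc cells in 5% FBS OPTI-MEM were exposed to compounds in concentration-response for 18-24 h at 37 deg C. Viability was read by CellTiter-Fluor fluorescence (Ex 405/Em 525) after 30 min, before the luciferase read.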
FLuc enzyme inh: counter-screen for Nrf2 inhibitors: firefly luciferase enzyme inhibition. shares compounds with Nrf2 inh. purified firefly luciferase, luminescence inhibition. Potency, µM (doses to about 57.5 µM), inactives show top-dose activity change, negative = inhibition, actives largely listed as inhibitors. actives 4% (n = 1,400). AID 720522; further: on the % scale 0 is the no-effect control and ±100 the full control effect; nearly all actives have a fitted effect of over 65% in size
Target sequence (P08659 whole entry, looked up): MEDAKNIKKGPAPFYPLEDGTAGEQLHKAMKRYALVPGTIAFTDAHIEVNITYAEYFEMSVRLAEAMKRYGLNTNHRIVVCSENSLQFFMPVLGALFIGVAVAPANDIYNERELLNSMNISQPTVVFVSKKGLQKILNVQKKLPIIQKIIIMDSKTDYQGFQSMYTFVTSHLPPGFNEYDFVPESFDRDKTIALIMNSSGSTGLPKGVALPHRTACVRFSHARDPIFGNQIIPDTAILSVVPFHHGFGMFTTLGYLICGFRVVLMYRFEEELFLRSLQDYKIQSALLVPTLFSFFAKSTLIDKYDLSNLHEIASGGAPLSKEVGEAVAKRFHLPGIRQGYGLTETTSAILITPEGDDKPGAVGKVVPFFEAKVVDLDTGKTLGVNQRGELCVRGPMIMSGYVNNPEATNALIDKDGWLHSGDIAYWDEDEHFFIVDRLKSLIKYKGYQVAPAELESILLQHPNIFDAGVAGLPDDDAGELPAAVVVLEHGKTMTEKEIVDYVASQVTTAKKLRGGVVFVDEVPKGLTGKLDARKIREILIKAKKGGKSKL
A549 tox-2: counter-screen for Nrf2 inhibitors: cytotoxicity in A549 ARE cells; A549 ARE-Fluc cells, cytotoxicity counterscreen; actives 2% (n = 1,400); shares compounds with Nrf2 inh; Potency, µM (titrated, usually from 46.1 µM), without a hit: at the top dose activity change, negative = cytotoxicity, most hits filed as inhibitors;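 further: cells exposed to compounds for 18 to 24 hours; on the % scale 0 is the no-effect control and ±100 the full control effect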
ARE-Fluc inh: Nrf2 inhibition confirmed, A549 ARE-luciferase. AID 720524. Potency, µM (doses to about 46.1 µM), without a hit: at the highest dose activity change, negative = inhibition, most hits filed as inhibitors. shares compounds with Nrf2 inh. A549 ARE-firefly luciferase reporter, luminescence. actives 74% (n = 1,400); further: on the % scale 0 is the no-effect control and ±100 the full control effect; nearly all actives have a fitted effect of over 65% in size
The depositor's hits bear a star; i = inactive; ? = inconclusive; · = no result given; [ ] = another dose, or the depositor's remark. An excerpt weighted towards active compounds, which were near 2.9% of everything screened. The call rests on the fitted dose curve; in most records, active means well fitted curve in the direction sought with a large enough effect; inconclusive means small, poorly fitted or top-dose-only effect, or another doubt; inactive means no such curve, though single readings can be large; an effect the other way counts as inactive or inconclusive. Potency means the concentration at half of the fitted maximal effect.

SMILES | Nrf2 activator | ATXN2 expr inh | S2 tox | Nrf2 inh | A549 tox-1 | FLuc enzyme inh | A549 tox-2 | ARE-Fluc inh
COc1ccc(OCCn2c(C3CC(=O)N(c4ccc(F)cc4)C3)nc3ccccc32)cc1 (stereo unspecified) | 6.4% | ? | ? | ? | -14.6% | · | · | ·
CNc1c(Br)cc(C(O)C2=CCc3ccccc32)cc1Br (stereo unspecified) | · | · | · | · | · | 0.6% | -16.0% | 4.61µM*
CCc1ccc(NC(=O)CN(c2ccc(C)cc2)S(=O)(=O)c2cccs2)cc1 | -0.5% | -15.9% | i | 2.2% | 6.3% | · | · | ·
Cc1cc(C)cc(NS(=O)(=O)c2ccc3c(c2)c(=O)n(C)c(=O)n3C)c1 | -1.0% | ? | i | 8.2µM* | -22.4% | 2.0% | -13.0% | 7.31µM*
CCOc1ccc(S(=O)(=O)Nc2cnc3ccccc3c2)cc1 | -0.4% | -23.9% | i | 4.11µM* | -11.0% | 0.2% | 0.1% | 6.51µM*
COc1ccc(CCNC(c2ccc(F)cc2)c2nnc(-c3ccccc3Cl)o2)cc1OC (stereo unspecified) | 3.3% | -32.9% | ? | ? | -12.0% | · | · | ·
COc1ccc2ccc3cccc[n+]3c2c1 | 4.0% | -6.0% | · | 4.61µM* | -11.8% | -2.0% | -13.9% | 23.1µM*
Cc1ccc(S(=O)(=O)N(C)Cc2ccc(C(=O)N/N=C/c3ccc(OC(F)F)cc3)cc2)cc1 | 2.4% | ? | 11.2µM* | 5.8µM* | -6.1% | 2.8% | -10.5% | 6.51µM*
Cc1cc(Cl)c(S(=O)(=O)N2CCSCC2)cc1OCC(=O)NC1CCCCC1 | 2.2% | -29.9% | i | 6.51µM* | ? | -1.0% | -24.1% | 4.61µM*
C[C@]12CCC(=O)C=C1CC[C@@H]1[C@@H]2[C@@H](O)C[C@@]2(C)[C@H]1CC[C@]2(O)C(=O)COC(=O)CCC(=O)O | 0.3% | -0.3% | i | 0.326µM* | -9.0% | 1.7% | -4.5% | 0.291µM*
CC1CN(S(=O)(=O)c2cc(C(=O)NCCC3=CCCCC3)ccc2Cl)CC(C)O1 (stereo unspecified) | 2.6% | 1.5% | ? | 8.2µM* | -18.8% | ? | -14.9% | 5.8µM*
CCn1c(C)cc(C(=O)CN2C(=O)c3ccccc3S2(=O)=O)c1C | -1.5% | ? | i | 3.66µM* | -3.1% | 8.49µM* | 3.1% | ·
CC(=O)[C@H]1CC[C@H]2[C@@H]3C[C@H](C)C4=CC(=O)CC[C@]4(C)[C@H]3[C@@H](O)C[C@]12C | 0.1% | -7.2% | i | 0.058µM* | 0.2% | -0.1% | -3.9% | 0.146µM*
O=C(Nc1cccc([N+](=O)[O-])c1)c1ccc(-c2ccccc2)cc1 | 0.0% | 5.9% | i | 2.5% | 3.6% | · | · | ·
COc1ccc(-c2cc(C(=O)OC(C)C(=O)c3ccccc3)c3cccc(Cl)c3n2)cc1 (stereo unspecified) | 3.8% | 3.9% | i | 11.1% | -0.7% | · | · | ·
CCC(=O)N1c2ccc(S(=O)(=O)CCC(=O)N3CCN(c4cc(C)ccc4C)CC3)cc2CC1C (stereo unspecified) | -0.5% | -4.3% | i | ? | -0.1% | · | · | ·
CCC1=NN(C(=O)c2ccc(Cl)cc2)C(O)(c2ccccc2)C1 (stereo unspecified) | 8.2% | · | ? | 26.5% | -8.8% | · | · | ·
CC1CCCCN1S(=O)(=O)c1ccc(C(=O)Nc2nnc(-c3ccccc3Cl)o2)cc1 (stereo unspecified) | -0.1% | ? | i | 5.17µM* | ? | -2.4% | ? | 6.51µM*
Cn1c(SCC2CCCO2)nnc1C1CCN(Cc2ccc(-c3cccc(Cl)c3)o2)CC1 (stereo unspecified) | · | · | i | · | · | · | · | ·
O=C(C1CCCCC1)N1CCN=C1SCc1cccnc1 | 0.2% | 7.2% | i | ? | -0.1% | · | · | ·
O=C1N[C@@H](Cc2ccccc2)COC(=O)[C@H](Cc2ccc(F)cc2)CC/C=C/C[C@@H]1CC(=O)N(CCO)Cc1ccccc1 | 4.0% | ? | ? | -29.0% | -5.4% | · | · | ·
CCCCCCN1C[C@H](O)[C@@H](n2cc(-c3ccc(F)cc3)nn2)C[C@@H]1c1ccc(Cl)cc1 | -0.3% | ? | ? | · | · | · | · | ·
